Measured values: PubChem BioAssay AID371 (SRMLSC, 2006)
About 280 (8.5%) of roughly 3,300 compounds were called active.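 How the source made its calls: active means mean growth inhibition over the two runs of 50% or more; inactive means mean growth inhibition under 50%.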 Many of the other results were omitted from the sample, so actives are more common in it than they were.

assay: A549 NSCLC cell proliferation inhibitors – ATP luminescence, human non-small cell lung line, primary screen (AID 371); conditions: at 10 µM, active compounds read high;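 further: compound exposure lasted 72 h before the ATP read; 0% = untreated cell signal and 100% = no luminescence left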

Growth inhibition, active:
COc1cccc2c1C(=O)c1c(O)c3c(c(O)c1C2=O)C[C@@](O)(C(C)=O)C[C@@H]3O[C@H]1C[C@H](N)[C@H](O)[C@H](C)O1 94.4%
CCOC(=O)C1=Nc2ccccc2C1=[N+]=[N-] 61.3%
CSc1nc(N)c(C#N)c(-c2ccccc2Cl)c1C#N 60.5%
Fc1ccc2[nH]c3c(N4CCSCC4)ncnc3c2c1 59.6%
COc1cc2c(C(=O)N3CCN(c4ccccc4)CC3)c(C)oc2cc1Br 60.9%
COCCNC(=O)c1c(N)n(CCC2=CCCCC2)c2nc3ccccc3nc12 91.2%
CCOC(=O)N1CCC(=C2c3ccc(Cl)cc3CCc3cccnc32)CC1 65.8%
Nc1nc(F)nc2c1ncn2[C@@H]1O[C@H](CO)[C@@H](O)[C@@H]1O 73.1%
CCCCC(=O)O[C@H]1CC[C@H]2[C@@H]3CCc4cc(O)ccc4[C@H]3CC[C@]12C 92.3%
CCCCCCc1cc2cc(C(=O)NC)c(=N)oc2cc1O 87.4%
COc1ccccc1-c1nn2c(-c3ccc(C(C)(C)C)cc3)nnc2s1 83.3%
Cc1cc(C)cc(-n2c3nc4ccccc4nc3c3c(=O)n(Cc4ccco4)cnc32)c1 72.2%
CCN1CCc2c(C#N)c(N3CCCCC3)nc(NCc3ccccc3)c2C1 88.8%

Growth inhibition, inactive:
COc1ccc(C2/C(=C(/O)c3cnn(-c4ccccc4)c3C)C(=O)C(=O)N2CCN(C)C)cc1OC (configuration not stated) 7.72%
CC1(C)Cc2c(c(N3CCOCC3)nc3snc(Br)c23)CO1 16%
COC(=O)c1ccccc1NC(=O)C1COc2ccccc2O1 (configuration not stated) 11.9%
O=C(Oc1ccccc1N1C(=O)CCC1=O)c1ccco1 6.54%
CSc1nc2[nH]c3c(c2c2ncnn12)CCCC3 38.4%
COCCNC(=O)c1c(N)n(/N=C/c2cccs2)c2nc3ccccc3nc12 6.53%
C=CCOn1c(=O)c(-c2cc3ccccc3o2)[n+]([O-])c2ccccc21 8.84%
CC1(C)Cc2c(c(N3CCCCC3)[nH]c(=S)c2C#N)CS1 4.02%
CC(C)N1CCc2c(sc(N)c2C#N)C1 17.2%
O=C1CC(c2ccco2)CC(O)=C1C=NCCN1CCN(C2CC(=O)N(c3ccccc3)C2=O)CC1 (configuration not stated) 11.7%
Cc1ccnc(N2CCN(c3c4c(c(C#N)c5nc6ccccc6n35)CCC4)CC2)c1 7.43%
COc1ccc(OC)c(C2C(C#N)=C(N)Oc3cc(C)n(Cc4ccccn4)c(=O)c32)c1 (configuration not stated) -2.3%
O=C(c1ccco1)N1CCN(c2ncnc3c2[nH]c2ccccc23)CC1 25.7%
CCOc1ccc(/C(O)=C2/C(=O)C(=O)N(CCN(C)C)C2c2ccccc2)cc1Cl (configuration not stated) -0.75%
CC(=O)O[C@]1(C(C)=O)CC[C@H]2[C@@H]3C=C(C)C4=CC(=O)CC[C@]4(C)[C@H]3CC[C@@]21C 34.5%
CN(CCNC(=O)c1ccc(/C=N/O)nc1)Cc1ccccc1 -0.01%
CC(C)(C)c1cc(-c2ccco2)c(C#N)c(SCC#N)n1 5.39%
CCCCc1nc(NCC2CCCO2)c(C#N)c2c1COC(C)(C)C2 (configuration not stated) 13.2%
CCNC(=O)N(C(=O)NCC)n1c(C)nnc1C -3.85%
C=CCn1c(=S)[nH]c2ccccc2c1=O 6.62%
N#Cc1c(N2CCOCC2)nc(-c2ccco2)c2c1CCCC2 7.04%
CCOC(=O)Cc1[nH]nc2c1C(c1cc(OC)ccc1OC)C(C#N)=C(N)O2 (configuration not stated) -2.35%
CCCN(CCC)C(=O)CC(c1ccc(F)cc1)c1ccco1 (configuration not stated) 38.5%
OC1(C2(O)CC(c3ccccc3)ON2)CCCCC1 (configuration not stated) 19.6%
C=CCOc1nc2c(c(=O)n(C)c(=O)n2C)n1Cc1c(Cl)cccc1Cl 25.2%
Cc1ccc(CNC(=O)c2cc3c(=O)n4ccccc4nc3n(CC3CCCO3)c2=N)cc1 (configuration not stated) 44.3%
CCc1cn([C@H]2C[C@H](O)[C@@H](CO)O2)c(=O)[nH]c1=O 29.9%
CCOc1ccc(S(=O)(=O)N(C)CCO)cc1-c1nc2c(C(C)(C)C)nn(C)c2c(=O)[nH]1 22%
O=c1[nH]c(CN2CCCCC2)nc2c1C1(CCCC1)Cc1ccccc1-2 2.71%
CCN(CC)c1nc(-c2cccc(OC)c2O)nc2ccccc12 13.8%
CCCOc1cccc(C2C(C(=O)c3ccc(C)o3)=C(O)C(=O)N2CCCN(C)C)c1 (configuration not stated) 2.48%
CCOC(=O)C1=C(C)N=C2SC(C)C(=O)N2C1c1cccc(F)c1 (configuration not stated) -4.33%
COc1ccc(C(=O)Nc2nc(N)n(-c3ccccc3)n2)cc1OC 1.17%
CN=c1sc2ccccc2n1CC(O)COc1ccccc1 (configuration not stated) 25.3%
COc1ccccc1C1C(C#N)=C(N)Oc2cc(C)n(Cc3ccccn3)c(=O)c21 (configuration not stated) -10.3%
COc1ccc(N2C(=O)CC(N(Cc3ccc(S(N)(=O)=O)cc3)C(C)=O)C2=O)cc1 (configuration not stated) 0.97%
Cc1ccc(N2C(=O)C3ON(c4ccccc4)C(c4ccncc4)C3C2=O)cc1 (configuration not stated) 7.22%
CC1CC(C(F)(F)F)n2ncnc2N1 (configuration not stated) 2.4%
Cc1ccccc1OCC(O)Cn1c(N2CCN(c3ccccc3)CC2)nc2c1c(=O)[nH]c(=O)n2C (configuration not stated) 3.03%
CC1(C)Cc2c(C#N)c(NCCc3ccccc3)nc(-c3ccco3)c2CO1 1.2%
CC(C)(C)OC(=O)N1CC=C2C(C#N)=C(N)C(C#N)(C#N)[C@H](c3cccnc3)[C@H]2C1 9.35%
O=C(Nc1ccc2c(c1)OCCO2)c1ccc(Br)o1 19.2%
CN1CCc2c(C#N)c(N3CCCCC3)nc(N3CCOCC3)c2C1 3.07%
COc1ccc(C(=O)CCN2CCCCCC2)cc1 2.68%
COc1cccc(C2C(C#N)=C(N)Oc3cc(C)[nH]c(=O)c32)c1OC (configuration not stated) 2.31%
Cc1nnc(SCC(=O)N2CCC(C(N)=O)CC2)s1 -21.6%
Cc1nnc(N2CCCCC2)c2ccccc12 8.14%
O=C(O)CCCc1ccccc1 -1.26%
Cc1ccc(S(=O)(=O)c2cc3c(=O)n4ccccc4nc3n(C)c2=N)cc1 -2.02%
